High-throughput results (PubChem BioAssay)
The sample as a whole holds a higher share of hits than the screen did.
BL2 CD40 inh = inhibitors of CD40-induced NF-kB signaling, primary screen, BL2 cells, luciferase reporter, single point | CD40L-induced, 4 h | inhibition, % at 10 µM | 83,000 tested, 0.94% active;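 active means mean inhibition of at least 50% with a set share of replicates also reaching that level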;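 further: 0% = neutral control wells and 100% = IKK inhibitor VII at 50 µM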
Active calls of the source: *; [ ] = another dose, or the depositor's remark.

SMILES | BL2 CD40 inh
O=C(C1CC1)N1C[C@H]2[C@@H](c3ccccc31)[C@H](CO)N2S(=O)(=O)c1ccccc1 | -1
O=C(CC1CC1)N1CC(=O)N2[C@H](CO)[C@H](c3ccc(C#Cc4cccc(F)c4)cc3)[C@H]2C1 | 9[25 µM]
COC(=O)C[C@@H]1C[C@H]2c3cc(NC(=O)Nc4ccccc4)ccc3O[C@H]2[C@@H](CO)O1 | -22[25 µM]
O=C1c2ccccc2S(=O)(=O)N1Cc1nc2ccccc2s1 | 70*
CCS(=O)(=O)Nc1ccc2c(c1)C(=O)N(C)C[C@H](OC)[C@H](C)CN(CC1CCCC1)[C@@H](C)CO2 | -3
c1cc2c(cc1C1CCCCC1)c1c3n2CCNC3CCC1 (configuration not stated) | 11[25 µM]
CCCNC(=O)N1[C@H](CO)[C@H]2c3ccccc3N(C(=O)NC(C)C)C[C@H]21 | 4
C[C@H](CO)N1C[C@H](C)[C@@H](CN(C)Cc2ccc(F)cc2)OCc2ccccc2-c2c(n(C)c3ccccc23)C1=O | 29
